Data from PubChem BioAssay (EPA / NIEHS).
Active and inactive are the calls of the source. Rule for the calls: active = hit-call score of the fitted dose curve at least 0.9, where 1 is the maximum; inactive = score below 0.9.

Tested on: not listed separately
Experiment: ATG_GLI_CIS: Attagene CIS-FACTORIAL HepG2 Assay for human Zinc Finger Protein GLI1 (AID 2282945)
Conditions: HepG2, Attagene cis-factorial reporter mRNA, GLI element; actives raise or lower the signal
Procedure, shortened: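 Bidirectional curve fits relative to DMSO, using reporter mRNA levels from RT-PCR plus capillary electrophoresis. Cells were HepG2 transiently carrying cis-regulated reporter constructs, harvested 24 h after dosing.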

Row | Compound | outcome | AC50
1 | Nc1ccc(N=Nc2ccccc2)cc1 | inactive | 
2 | N#CC(Br)(Br)C(N)=O | inactive | 
3 | OCCOCCO | inactive | 
4 | CC(C)(OOC(C)(C)c1ccccc1)c1ccccc1 |  | 59.1 µM (active)
5 | CCC(C)c1ccc(O)cc1 (stereo not given) | inactive | 
6 | Cc1cc(N=Nc2ccccc2C)ccc1N | inactive | 
7 | CCC12COCN1COC2 | inactive | 
8 | CCCCCCCCn1sccc1=O |  | 16.9 µM (active)
9 | CCCCOC(=O)c1ccccc1C(=O)OCc1ccccc1 | inactive | 
10 | COC(=O)Nc1nc2ccccc2[nH]1 | inactive | 
11 | CC(C)(C)OOC(C)(C)CCC(C)(C)OOC(C)(C)C | inactive | 
12 | O=C1CCCO1 | inactive | 
13 | CCC[CH2][Sn]([Cl])([CH2]CCC)[CH2]CCC | inactive | 
14 | [O-][Cl+]O | inactive | 
15 | ClCCOCCCl | inactive | 
16 | CC(C)(C)OOC(=O)c1ccccc1 | inactive | 
17 | c1ccc(NNc2ccccc2)cc1 | inactive | 
18 | Cc1ccc(N=C=O)cc1N=C=O | inactive | 
19 | c1ccc2c(c1)-c1cccc3cccc-2c13 | inactive | 
20 | Cc1cccc(N)c1N | inactive | 
21 | Clc1ccc(C(c2ccc(Cl)cc2)C(Cl)(Cl)Cl)cc1 | inactive | 
22 | CN(C)c1ccc(C(=O)c2ccc(N(C)C)cc2)cc1 | inactive | 
23 | COC(=O)c1ccccc1N | inactive | 
24 | O=C(N[C@H](c1ccccc1)[C@@H]1CN2CCC1CC2)c1c(Cl)ccc(C(F)(F)F)c1Cl | inactive | 
25 | CN(C)c1ccccc1 | inactive | 
26 | O=[N+]([O-])c1ccc(Oc2ccc(Cl)cc2Cl)cc1 | inactive | 
27 | CCCCCCCCOC(=O)c1ccc(C(=O)OCCCCCCCC)c(C(=O)OCCCCCCCC)c1 |  | 26.3 µM (active)
28 | COP(=S)(OC)SCN1C(=O)c2ccccc2C1=O | inactive | 

Target: Bile acid receptor (Homo sapiens) (UniProt Q96RI1)
Experiment: ATG_IR1_CIS: Attagene CIS-FACTORIAL HepG2 Assay for human Nuclear Receptor Subfamily 1 Group H Member 4 (NR1H4), IR1 submotif (AID 2282946)
Conditions: IR1 reporter transcription, actives raise or lower the signal
Procedure, shortened: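 HepG2 cells transiently transfected with multiplexed cis-element reporter units read endogenous transcription factor activity. After 24 h compound exposure, reporter mRNA was quantified by RT-PCR, fluorescent labelling, HpaI digestion and capillary electrophoresis; bidirectional fitting versus DMSO baseline.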

Bile acid receptor (Homo sapiens), sequence (Q96RI1 whole entry, looked up): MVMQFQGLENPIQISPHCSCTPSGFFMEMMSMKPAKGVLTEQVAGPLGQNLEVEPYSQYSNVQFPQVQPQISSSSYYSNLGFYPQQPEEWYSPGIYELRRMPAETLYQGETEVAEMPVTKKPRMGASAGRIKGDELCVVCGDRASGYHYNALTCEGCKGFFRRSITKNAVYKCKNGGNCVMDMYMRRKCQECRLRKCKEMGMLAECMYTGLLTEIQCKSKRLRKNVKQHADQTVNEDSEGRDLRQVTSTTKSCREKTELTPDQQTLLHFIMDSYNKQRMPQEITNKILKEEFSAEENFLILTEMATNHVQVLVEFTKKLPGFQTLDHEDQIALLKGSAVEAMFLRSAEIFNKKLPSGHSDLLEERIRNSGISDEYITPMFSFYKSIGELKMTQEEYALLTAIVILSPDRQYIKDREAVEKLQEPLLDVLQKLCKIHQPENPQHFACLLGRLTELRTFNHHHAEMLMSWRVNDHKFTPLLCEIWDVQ

Row | Compound | outcome | AC50
29 | Nc1ccc(N=Nc2ccccc2)cc1 | inactive | 
30 | OCCOCCO | inactive | 
31 | CC(C)(OOC(C)(C)c1ccccc1)c1ccccc1 | inactive | 
32 | CCC(C)c1ccc(O)cc1 (stereo not given) | inactive | 
33 | Cc1cc(N=Nc2ccccc2C)ccc1N | inactive | 
34 | CCCCCCCCn1sccc1=O | inactive | 
35 | O=C1CCCO1 | inactive | 
36 | CCC[CH2][Sn]([Cl])([CH2]CCC)[CH2]CCC |  | 0.0138 µM (active)
37 | ClCCOCCCl | inactive | 
38 | c1ccc(NNc2ccccc2)cc1 | inactive | 
39 | Cc1cccc(N)c1N | inactive | 
40 | Clc1ccc(C(c2ccc(Cl)cc2)C(Cl)(Cl)Cl)cc1 | inactive | 
41 | CN(C)c1ccc(C(=O)c2ccc(N(C)C)cc2)cc1 | inactive | 
42 | O=C(N[C@H](c1ccccc1)[C@@H]1CN2CCC1CC2)c1c(Cl)ccc(C(F)(F)F)c1Cl | inactive | 
43 | CN(C)c1ccccc1 | inactive | 
44 | CCCCCCCCOC(=O)c1ccc(C(=O)OCCCCCCCC)c(C(=O)OCCCCCCCC)c1 | inactive | 
45 | COP(=S)(OC)SCN1C(=O)c2ccccc2C1=O | inactive | 
